Laboratory results from the supplement of paper PMC8728848.
The sample as a whole holds a higher share of the strongest signals than the screen did.

Columns and labels:
Test in all cases: glycan array binding signal (z-score within array); higher = stronger binding
Conditions in all cases: glycan notation: IUPAC condensed, linker removed
[1] = target: GlcNAc(a1-4)Gal(b1-4)GlcNAc(b1-3)Gal(b1-4)[Fuc(a1-3)]GlcNAc(b1-3)Gal(b1-4)[Fuc(a1-3)]GlcNAc
How it was run: (§1)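 Columns mapping to the same glycan were averaged after glycan names were converted to IUPAC-condensed notation. The data come from 3228 arrays in the Consortium for Functional Glycomics database, limited to those with an available protein sequence. Binding is reported as a within-array Z-score averaged across arrays of one protein sequence and across linkers.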

[2] = target: GlcNAc(b1-2)Man(a1-3)[GlcNAc(b1-2)Man(a1-6)]Man(b1-4)GlcNAc(b1-4)[Fuc(a1-6)]GlcNAc
How it was run: as §1

[3] = target: GlcNAc(b1-3)Gal(b1-4)GlcNAc(b1-2)Man(a1-3)[GlcNAc(b1-3)Gal(b1-4)GlcNAc(b1-2)Man(a1-6)]Man(b1-4)GlcNAc(b1-4)[Fuc(a1-6)]GlcNAc
How it was run: as §1

[4] = target: GlcNAc(b1-3)Gal(b1-4)GlcNAc(b1-6)[Gal(b1-3)]GalNAc
How it was run: as §1

GlcNAc(b1-6)GalNAc = target: GlcNAc(b1-6)GalNAc
How it was run: as §1

[5] = target: Man(a1-2)Man(a1-3)[Man(a1-2)Man(a1-6)]Man
How it was run: as §1

[6] = target: Man(a1-2)Man(a1-3)[Man(a1-2)Man(a1-6)]Man(a1-6)[Man(a1-2)Man(a1-2)Man(a1-3)]Man
How it was run: as §1

[7] = target: Man(a1-2)Man(a1-6)[Man(a1-3)]Man(a1-6)[Man(a1-2)Man(a1-2)Man(a1-3)]Man
How it was run: as §1

[8] = target: Man(a1-3)[Man(a1-6)]Man(a1-6)[Man(a1-3)]Man
How it was run: as §1

Man(a1-6)Man = target: Man(a1-6)Man
How it was run: as §1

[9] = target: Neu5Ac(a2-3)Gal(b1-3)GalNAc
How it was run: as §1

[10] = target: Neu5Ac(a2-3)Gal(b1-4)GlcNAc
How it was run: as §1

[11] = target: Neu5Ac(a2-3)Gal(b1-4)GlcNAc(b1-3)Gal(b1-3)GlcNAc
How it was run: as §1

[12] = target: Neu5Ac(a2-3)Gal(b1-4)GlcNAc(b1-6)[Gal(b1-3)]GalNAc
How it was run: as §1

[13] = target: Neu5Ac(a2-3)Gal(b1-4)[Fuc(a1-3)]GlcNAc(b1-3)GalNAc
How it was run: as §1

Neu5Ac(a2-3)GalNAc = target: Neu5Ac(a2-3)GalNAc
How it was run: as §1

[14] = target: Neu5Ac(a2-6)Gal(b1-4)GlcNAc(b1-2)Man(a1-3)[GlcNAc(b1-2)Man(a1-6)]Man(b1-4)GlcNAc(b1-4)GlcNAc
How it was run: as §1

[15] = target: Neu5Ac(a2-8)Neu5Ac(a2-8)Neu5Ac(a2-3)[Gal(b1-3)GalNAc(b1-4)]Gal(b1-4)Glc
How it was run: as §1

[16] = target: Neu5Gc(a2-8)Neu5Gc(a2-3)Gal(b1-4)GlcNAc
How it was run: as §1

B1: GS13455A-bfa-343-25-343 (Bacteroides fragilis) (protein)
chain: KDEIQIVDQDTSWQMDNKYIEEDIREQLGIDPFTDLVYLGYYGNPYTQLEAINDLVNTTLVGKNELSFKVKVTKPYKEDIKVNLMKEDKLVTDFPEMAEGIPLFPSENCTFEGGVLKAGELETTVKLTLKDVEKLNNLSGYVMAIKLTMEGSHEHLAIARTRSSYFVKLNLSIRLDNIDSSNKKIEGKGFNKEISFKSDIRPDKLGSLNDGNFTANNWYTSNANNYLTIILPEKQSLKGFRLDTNTSPSGSYMLKSCRVMVETPDGNWVNHGVFDRKSMDGIAYISFKKPVECTKVRFENMMAFNGRFSVDVNEVTAFR
glycan array binding signal (z-score) [1]: 1.64 | glycan array binding signal (z-score) [2]: -0.409 | glycan array binding signal (z-score) [3]: 0.601 | glycan array binding signal (z-score) [4]: -0.194 | glycan array binding signal (z-score) (GlcNAc(b1-6)GalNAc): -0.656 | glycan array binding signal (z-score) [5]: -0.554 | glycan array binding signal (z-score) [6]: -0.701 | glycan array binding signal (z-score) [7]: 0.988 | glycan array binding signal (z-score) [8]: -0.129 | glycan array binding signal (z-score) (Man(a1-6)Man): 0.205 | glycan array binding signal (z-score) [9]: 0.08 | glycan array binding signal (z-score) [10]: -0.152 | glycan array binding signal (z-score) [11]: 0.34 | glycan array binding signal (z-score) [12]: -0.414 | glycan array binding signal (z-score) [13]: 3.25 | glycan array binding signal (z-score) (Neu5Ac(a2-3)GalNAc): -0.681 | glycan array binding signal (z-score) [14]: 0.878 | glycan array binding signal (z-score) [15]: -0.113 | glycan array binding signal (z-score) [16]: 0.527
